In the library only some 3.6% were active in any assay of this set; here they are far more common.
BoNT A protease: BoNT/A light chain protease inhibitors, primary screen, biochemical, flow cytometry, MLPCN library; Botulinum neurotoxin type A light chain protease (Clostridium botulinum A str. ATCC 3502); multiplex microsphere protease substrate cleavage; inhibition, % at 10 µM; hit rate 0.17% among 360,000; note: plate controls were buffer without enzyme for full effect and enzyme alone for no effect
Anthrax LF prot: Bacillus anthracis LF protease inhibitors, primary screen, biochemical, multiplex microsphere, MLPCN library. Lethal factor (Bacillus anthracis), P15917. multiplex microsphere protease cleavage assay. inhibition, % at 10 µM. hit rate 0.12% among 360,000. AID 588501, 2011; note: plate controls were buffer without enzyme for full effect and enzyme alone for no effect
Bead autofluor: flagged as autofluorescent in microsphere protease counterscreen. compound autofluorescence counterscreen, microsphere flow cytometry; hits give high values. fluorescence intensity (no concentration beside the values). hit rate 3.1% among 360,000. AID 624483; in the data active = fluorescence intensity above about 16000; inconclusive = no clear call, values can overlap the other calls
MazEF act: activators of E. coli MazEF toxin-antitoxin RNase, primary screen, biochemical, fluorescence, uHTS. FAM/BHQ RNA-DNA oligo cleavage fluorescence, 5 h. hit rate 0.32% among 350,000. Endoribonuclease toxin MazF (Escherichia coli (strain K12)), P0AE70. activation, % at 20 µM; in the data active = activation above about 50%
BoNT F protease: BoNT/F light chain protease inhibitors, primary screen, biochemical, flow cytometry, MLPCN library | Botulinum neurotoxin type F light chain protease (Clostridium botulinum) | Multiplex microsphere protease cleavage assay | inhibition, % at 10 µM | hit rate 0.22% among 360,000 | AID 588497, 2011; in the data active = inhibition above about 35%, passing the limit was not always enough; inconclusive = no clear call, values can overlap the other calls; note: plate controls were buffer without enzyme for full effect and enzyme alone for no effect
* marks the source's active call; other numbers are inactive results; u = inconclusive; x = no result given. Cut-off read from the data, not from the text of the source, unless noted: active = inhibition above about 30%; inconclusive = no clear call, values can overlap the other calls; inactive = below that.

SMILES	BoNT A protease	Anthrax LF prot	Bead autofluor	MazEF act	BoNT F protease
CC(=O)NC(C)(c1ccccc1)c1nc(-c2csc3ccccc23)cs1 (stereo not given)	0	1	3701	x	-8
COCOCCn1cc(CN2CCS(=O)(=O)N(Cc3ccc(-c4ccncc4)cc3)C(CC(C)C)C2=O)nn1 (stereo not given)	0	-3	3656	5	-9
CC1(C)Cc2c(c(N3CCOCC3)nc3sc4c(NCc5ccccc5)nnnc4c23)CS1	-1	-2	23609*	-33	0
Cc1ccc2c(c1)N(CC(=O)N1CCCc3ccccc31)C(=O)CO2	-1	-4	16620*	6	-1
CCOC(=O)c1ccccc1NC(=O)Cc1ccccc1OC	-3	1	20686*	-8	-4
CCc1nnc(NC(=O)CCN2C(=O)c3ccccc3C2=O)s1	0	-2	22862*	0	-2
COc1ccc(N(CC(=O)NCC2CCCO2)S(=O)(=O)c2ccc(C)cc2)cc1OC (stereo not given)	0	0	16225*	-4	-1
Cc1ccc(-c2[nH]nc3c2C(c2cccnc2)C(C#N)=C(N)O3)cc1 (stereo not given)	u	-3	23057*	6	0
CCCN(C(=O)COC(=O)CCC(=O)c1ccccc1)c1c(N)n(Cc2ccccc2)c(=O)[nH]c1=O	0	-11	2969	-3	4
Cc1cc(=S)cc(C)n1CCO	0	-4	2719	5	1
COc1ccc(-c2cc(O)cc(O)c2)cc1	-2	-4	16572*	-16	-3
COc1ccc(OC)c(N/C=C2/CCCCC2=O)c1	-4	-2	21967*	-2	-7
CC(C)c1ccc(NC(=O)Nc2nc(C(N)COCc3ccccc3)cs2)cc1 (stereo not given)	0	-5	3747	x	-23
CCSc1nnc([C@@H](N)Cc2ccccc2)o1	-4	-1	21095*	-6	-5
O=c1c(O)cccc2cc(O)c(O)c(O)c12	-2	-9	3221	281*	-10
Cc1ccc2cc3c(N)c4c(C)ccc(C)c4nc3nc2c1	2	-8	1713	55*	-41
Cc1ccc(-c2nnc(Oc3cccc(C)c3)c3ccccc23)cc1	-1	2	8237	5	1
Cc1ccc(NC(=O)CSc2nnc(-c3cccnc3)n2-c2ccc(C)cc2)cc1	1	1	2880	-3	3
Cc1cc(N2CCC(C(=O)N3CCN(c4cccc(C)c4C)CC3)CC2)n2ncnc2n1	-5	-6	17532*	2	-6
O=C(c1ccc2c(c1)[nH]c(=S)n1c3ccccc3nc21)N1CCN(c2ncccn2)CC1	0	-2	4444	91*	-13
O=C(NCc1ccccc1)C(Cc1ccccc1)N1C(=O)C2C3CCC(C3)C2C1=O (stereo not given)	9	-16	16697*	3	10
CS(=O)(=O)N1CCN(C(=O)c2ccc(F)cc2)CC1	0	2	11125	-2	-3
CN1CCC(OC(=O)c2ccco2)CC1	-1	-2	4480	5	-1
O=C1C=C(c2ccc(F)nc2)CCC1	0	-3	4374	4	-4
COc1cc(/C=C2/SC(=S)N(Cc3ccccc3)C2=O)ccc1O	30*	15	3622	-10	22
CCOC1=C2[C@@H](CN(S(=O)(=O)c3ccc(C)cc3)[C@H]2c2cccc3ccccc23)[C@H]2C(=O)N(C3CCCCC3)C(=O)[C@H]2C1	-1	0	6183	x	0
O=C(O)COc1ccc(NC(=O)c2ccc3c(c2)C(=O)N(C2CCCCC2)C3=O)cc1	2	0	5361	-1	-2
O=C(O)C1CCCN1S(=O)(=O)c1ccc2[nH]c(=O)c(=O)[nH]c2c1 (stereo not given)	-2	-3	25018*	7	-6
Cc1ccccc1C1=C/C(=C(\SS/C(C(=O)c2ccc(OCC(=O)O)c(Cl)c2Cl)=C2\C=C(c3ccccc3C)SS2)C(=O)c2ccc(OCC(=O)O)c(Cl)c2Cl)SS1	0	-6	3365	-40	-11
COCCC(=O)N1CCC(n2nccc2NC(=O)c2ccccc2C)CC1	2	-1	5613	13	0
